Results reported in the supplement of paper PMC10849652.
About 8,800 targets were measured; listed, in parts, are those with a hit and a random draw of the rest. About 0.5% of all pairs of compound and target were hits.

Columns and labels:
Experiment in all cases: log2 fold change, soluble protein after heating vs DMSO (PISA); higher = thermal stabilisation; K562 lysate, 10 uM; active = over 0.2 and 3.5 SD of the protein, either way, in both replicates (recomputed)
alvocidib = compound: CN1CC[C@H](c2c(O)cc(O)c3c(=O)cc(-c4ccccc4Cl)oc23)[C@H](O)C1 [alvocidib]
Outline: (§1)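 Soluble protein was defined as the supernatant remaining after 21,000xg for 90 min, following pooling of heated aliquots and adjustment to 0.5% NP-40 at 4°C. Before that, crude K562 extract at 1 mg/mL protein in PBS pH 7.4 with 1 mM MgCl2 was treated with 10 μM compound for 30 min and heated for 3 min across 48°C-58°C. Quantification used TMTpro 16plex LC-MS/MS with channel sums equalised, and values are log-two fold changes in thermal stability relative to solvent controls from duplicates.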

Tubastatin A = compound: CN1CCc2c(c3ccccc3n2Cc2ccc(C(=O)NO)cc2)C1 [Tubastatin A]
Outline: as §1

[1] = compound: CNC(=O)C1=CC=CC=C1NC2=NC(=NC=C2Cl)NC3=C(C=C(C=C3)N4CCOCC4)OC
Outline: as §1

[2] = compound: CNc1nc(-c2ccc3c(N)n[nH]c3c2)cc(N2C[C@@H](C(=O)NC3CCCCC3)CC[C@H]2C)n1
Outline: as §1

[3] = compound: COc1cc2nc(-c3cc(F)ccc3O)nc(N[C@@H]3CNC[C@H]3C(C)(C)O)c2cc1OC
Outline: as §1

defactinib = compound: CNC(=O)c1ccc(Nc2ncc(C(F)(F)F)c(NCc3nccnc3N(C)S(C)(=O)=O)n2)cc1 [defactinib]
Outline: as §1

encorafenib = compound: COC(=O)N[C@@H](C)CNc1nccc(-c2cn(C(C)C)nc2-c2cc(Cl)cc(NS(C)(=O)=O)c2F)n1 [encorafenib]
Outline: as §1

[4] = compound: COC(=O)[C@H](CCSC)NC(=O)C1=C(C=C(C=C1)NC[C@H](CS)N)C2=CC=CC=C2
Outline: as §1

alisertib = compound: COc1cc(Nc2ncc3c(n2)-c2ccc(Cl)cc2C(c2c(F)cccc2OC)=NC3)ccc1C(=O)O [alisertib]
Outline: as §1

gefitinib = compound: COc1cc2ncnc(Nc3ccc(F)c(Cl)c3)c2cc1OCCCN1CCOCC1 [gefitinib]
Outline: as §1

Measured: log2 fold change

ALDH3A1 (UniProt P30838)
inactive: alvocidib -0.218 | Tubastatin A 0.366 | [1] -0.065 | [2] -0.138 | [3] 0.165

ACLY isoform 2 (UniProt P53396)
Sequence of UniProt P53396 (P53396 whole entry, looked up): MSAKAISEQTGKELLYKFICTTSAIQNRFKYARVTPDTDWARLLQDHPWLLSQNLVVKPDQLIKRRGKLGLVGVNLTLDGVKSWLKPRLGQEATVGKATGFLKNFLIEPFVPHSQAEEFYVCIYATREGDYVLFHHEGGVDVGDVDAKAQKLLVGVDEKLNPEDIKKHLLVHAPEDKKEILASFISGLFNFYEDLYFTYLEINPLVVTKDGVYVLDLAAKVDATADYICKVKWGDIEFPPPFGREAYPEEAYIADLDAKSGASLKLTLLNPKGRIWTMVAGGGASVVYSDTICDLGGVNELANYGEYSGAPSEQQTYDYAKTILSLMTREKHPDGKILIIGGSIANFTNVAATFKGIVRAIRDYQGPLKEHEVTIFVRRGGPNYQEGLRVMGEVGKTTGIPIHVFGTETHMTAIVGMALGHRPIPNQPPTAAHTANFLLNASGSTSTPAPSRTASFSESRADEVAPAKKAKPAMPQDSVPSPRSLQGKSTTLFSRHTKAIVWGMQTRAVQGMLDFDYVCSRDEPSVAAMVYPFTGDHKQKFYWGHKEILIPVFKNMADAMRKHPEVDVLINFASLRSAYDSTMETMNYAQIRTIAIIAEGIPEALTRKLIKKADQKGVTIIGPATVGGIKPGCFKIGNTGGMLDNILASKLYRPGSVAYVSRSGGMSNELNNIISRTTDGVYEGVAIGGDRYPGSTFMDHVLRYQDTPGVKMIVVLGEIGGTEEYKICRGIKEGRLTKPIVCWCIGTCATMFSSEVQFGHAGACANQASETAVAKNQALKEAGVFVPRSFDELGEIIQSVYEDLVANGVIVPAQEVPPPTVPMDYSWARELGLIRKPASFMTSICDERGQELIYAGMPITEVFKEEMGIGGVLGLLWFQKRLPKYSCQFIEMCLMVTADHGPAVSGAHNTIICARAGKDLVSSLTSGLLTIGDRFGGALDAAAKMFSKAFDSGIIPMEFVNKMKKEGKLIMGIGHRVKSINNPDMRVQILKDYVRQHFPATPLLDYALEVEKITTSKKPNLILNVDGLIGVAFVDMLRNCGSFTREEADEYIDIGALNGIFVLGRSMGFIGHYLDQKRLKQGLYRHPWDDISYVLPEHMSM
inactive: alvocidib -0.147 | Tubastatin A 0.017 | defactinib 0.007 | encorafenib 0.072 | [4] 0.009 | alisertib -0.089 | [3] 0.071 | gefitinib -0.407

ARHGEF2 (UniProt V9GYF0)
inactive: Tubastatin A -0.07 | defactinib -0.211 | [2] 0.082 | encorafenib -0.035 | [4] 0.014 | alisertib -0.083 | [3] 0.112 | gefitinib 0.229

ANXA2 (UniProt H0YL33)
inactive: alvocidib 0.315 | Tubastatin A 0.109 | [1] -0.177 | [2] 0.222 | alisertib 0.001 | [3] 0.005 | gefitinib 0.097

ADAM17 (UniProt P78536)
Sequence of UniProt P78536 (P78536 whole entry, looked up): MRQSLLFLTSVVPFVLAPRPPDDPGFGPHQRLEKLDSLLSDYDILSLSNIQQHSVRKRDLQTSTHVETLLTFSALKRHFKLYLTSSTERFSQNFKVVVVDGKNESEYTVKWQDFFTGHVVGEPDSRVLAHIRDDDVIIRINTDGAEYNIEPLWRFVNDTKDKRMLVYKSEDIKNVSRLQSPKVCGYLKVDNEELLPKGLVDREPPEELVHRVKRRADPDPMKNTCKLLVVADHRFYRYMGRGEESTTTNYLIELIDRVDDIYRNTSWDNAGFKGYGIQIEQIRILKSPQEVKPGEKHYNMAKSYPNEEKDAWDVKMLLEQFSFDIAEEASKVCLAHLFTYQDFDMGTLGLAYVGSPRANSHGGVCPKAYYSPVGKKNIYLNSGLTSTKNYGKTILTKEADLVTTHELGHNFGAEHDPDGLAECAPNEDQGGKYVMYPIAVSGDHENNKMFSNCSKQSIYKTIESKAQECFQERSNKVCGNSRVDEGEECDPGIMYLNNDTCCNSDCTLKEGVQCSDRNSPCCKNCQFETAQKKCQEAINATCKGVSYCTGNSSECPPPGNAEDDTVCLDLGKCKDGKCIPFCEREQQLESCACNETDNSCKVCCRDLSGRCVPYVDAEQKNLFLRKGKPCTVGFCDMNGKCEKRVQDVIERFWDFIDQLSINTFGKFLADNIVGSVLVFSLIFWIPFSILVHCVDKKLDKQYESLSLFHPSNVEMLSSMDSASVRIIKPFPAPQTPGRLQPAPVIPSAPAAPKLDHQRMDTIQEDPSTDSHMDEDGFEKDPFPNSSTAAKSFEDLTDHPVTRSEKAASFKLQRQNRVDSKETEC
inactive: alvocidib -0.066 | Tubastatin A 0.063 | [1] 0.011 | defactinib 0.005 | [2] 0.04 | encorafenib 0.09 | [4] 0.109 | alisertib -0.048 | gefitinib 0.031

ADK, A0A5F9ZH76
inactive: alisertib 0.008 | [3] -0.063 | gefitinib 0.072

ADD1 isoform 4 (UniProt P35611)
Sequence of UniProt P35611 (P35611 whole entry, looked up): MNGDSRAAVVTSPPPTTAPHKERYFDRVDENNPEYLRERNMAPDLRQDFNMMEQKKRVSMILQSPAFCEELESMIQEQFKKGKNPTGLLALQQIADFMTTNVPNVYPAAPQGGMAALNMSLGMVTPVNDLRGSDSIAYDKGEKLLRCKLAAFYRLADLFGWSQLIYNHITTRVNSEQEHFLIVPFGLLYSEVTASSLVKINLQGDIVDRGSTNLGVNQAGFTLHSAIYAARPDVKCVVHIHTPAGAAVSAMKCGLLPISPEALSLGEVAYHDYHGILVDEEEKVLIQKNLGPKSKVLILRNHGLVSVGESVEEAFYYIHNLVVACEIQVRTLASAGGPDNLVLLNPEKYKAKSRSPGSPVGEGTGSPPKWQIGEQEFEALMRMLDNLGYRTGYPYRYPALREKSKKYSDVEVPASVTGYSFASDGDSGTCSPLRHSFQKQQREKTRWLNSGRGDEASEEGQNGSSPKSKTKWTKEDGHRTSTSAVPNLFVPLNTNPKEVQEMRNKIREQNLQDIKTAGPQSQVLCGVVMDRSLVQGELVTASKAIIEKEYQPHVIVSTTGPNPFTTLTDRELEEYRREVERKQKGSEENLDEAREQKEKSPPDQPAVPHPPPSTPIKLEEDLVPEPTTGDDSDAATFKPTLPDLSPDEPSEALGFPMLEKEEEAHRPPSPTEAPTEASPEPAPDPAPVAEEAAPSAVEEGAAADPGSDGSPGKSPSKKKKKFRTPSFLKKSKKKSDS
inactive: alvocidib -0.397 | Tubastatin A 0.303 | [1] -0.081 | defactinib 0.071 | [2] 0.051 | encorafenib -0.034 | [4] 0 | [3] 0.094

ANP32E isoform 3 (UniProt Q9BTT0)
Sequence of UniProt Q9BTT0 (Q9BTT0 whole entry, looked up): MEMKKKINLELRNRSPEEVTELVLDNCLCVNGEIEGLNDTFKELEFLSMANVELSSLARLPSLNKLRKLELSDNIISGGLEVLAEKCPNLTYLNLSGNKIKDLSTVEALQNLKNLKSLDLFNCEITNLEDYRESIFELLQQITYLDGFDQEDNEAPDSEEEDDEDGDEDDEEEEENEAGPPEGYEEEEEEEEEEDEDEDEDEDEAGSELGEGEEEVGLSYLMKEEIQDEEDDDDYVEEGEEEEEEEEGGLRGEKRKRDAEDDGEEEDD
inactive: alvocidib -0.27 | defactinib -0.141 | encorafenib 0.036 | [4] -0.015

ABL1 isoform 2 (UniProt P00519)
Sequence of UniProt P00519 (P00519 whole entry, looked up): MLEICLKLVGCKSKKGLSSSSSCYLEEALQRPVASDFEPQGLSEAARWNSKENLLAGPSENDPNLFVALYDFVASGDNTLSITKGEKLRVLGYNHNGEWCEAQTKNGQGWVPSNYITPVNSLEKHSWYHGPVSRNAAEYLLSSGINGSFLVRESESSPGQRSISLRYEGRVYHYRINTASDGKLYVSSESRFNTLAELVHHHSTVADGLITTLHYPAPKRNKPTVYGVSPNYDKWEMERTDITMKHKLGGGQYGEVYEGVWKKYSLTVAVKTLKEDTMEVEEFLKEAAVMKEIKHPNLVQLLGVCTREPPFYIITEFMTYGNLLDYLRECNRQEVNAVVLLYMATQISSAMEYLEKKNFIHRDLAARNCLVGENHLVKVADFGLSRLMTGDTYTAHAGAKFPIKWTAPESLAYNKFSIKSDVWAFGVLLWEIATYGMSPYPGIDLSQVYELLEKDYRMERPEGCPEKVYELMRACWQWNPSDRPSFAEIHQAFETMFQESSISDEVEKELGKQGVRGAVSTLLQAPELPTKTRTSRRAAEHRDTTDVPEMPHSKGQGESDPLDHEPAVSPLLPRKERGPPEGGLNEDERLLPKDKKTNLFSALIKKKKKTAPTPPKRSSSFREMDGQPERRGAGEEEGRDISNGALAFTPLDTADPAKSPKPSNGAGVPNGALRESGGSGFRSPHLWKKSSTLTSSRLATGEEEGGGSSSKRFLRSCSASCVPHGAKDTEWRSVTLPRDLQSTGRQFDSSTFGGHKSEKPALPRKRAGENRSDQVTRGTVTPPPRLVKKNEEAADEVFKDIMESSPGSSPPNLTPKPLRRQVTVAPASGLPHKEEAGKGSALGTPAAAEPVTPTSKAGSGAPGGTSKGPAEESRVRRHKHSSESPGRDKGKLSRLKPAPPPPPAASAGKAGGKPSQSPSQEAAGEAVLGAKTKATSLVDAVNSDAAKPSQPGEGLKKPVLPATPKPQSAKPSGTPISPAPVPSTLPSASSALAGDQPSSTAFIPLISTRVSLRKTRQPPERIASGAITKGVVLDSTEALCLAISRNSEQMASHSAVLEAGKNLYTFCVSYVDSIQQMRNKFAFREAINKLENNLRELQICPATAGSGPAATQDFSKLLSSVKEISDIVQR
inactive: Tubastatin A -0.091 | [1] 0.044 | defactinib -0.023 | [2] -0.011 | encorafenib 0.039 | [4] 0.071 | alisertib 0.019 | [3] -0.011

ALKBH7 (UniProt Q9BT30)
Sequence of UniProt Q9BT30 (Q9BT30 whole entry, looked up): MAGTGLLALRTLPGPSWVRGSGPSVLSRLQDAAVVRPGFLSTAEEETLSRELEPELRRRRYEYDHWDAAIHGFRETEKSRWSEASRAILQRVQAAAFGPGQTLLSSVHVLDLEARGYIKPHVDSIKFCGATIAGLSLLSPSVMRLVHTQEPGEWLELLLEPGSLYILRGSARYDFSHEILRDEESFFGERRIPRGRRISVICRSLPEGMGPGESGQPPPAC
inactive: alvocidib -0.016 | Tubastatin A -0.045 | [1] 0.35 | [2] -0.029 | encorafenib -0.115 | [4] 0.201 | alisertib 0.333 | gefitinib -0.108

ALDH18A1 isoform 2 (UniProt P54886)
Sequence of UniProt P54886 (P54886 whole entry, looked up): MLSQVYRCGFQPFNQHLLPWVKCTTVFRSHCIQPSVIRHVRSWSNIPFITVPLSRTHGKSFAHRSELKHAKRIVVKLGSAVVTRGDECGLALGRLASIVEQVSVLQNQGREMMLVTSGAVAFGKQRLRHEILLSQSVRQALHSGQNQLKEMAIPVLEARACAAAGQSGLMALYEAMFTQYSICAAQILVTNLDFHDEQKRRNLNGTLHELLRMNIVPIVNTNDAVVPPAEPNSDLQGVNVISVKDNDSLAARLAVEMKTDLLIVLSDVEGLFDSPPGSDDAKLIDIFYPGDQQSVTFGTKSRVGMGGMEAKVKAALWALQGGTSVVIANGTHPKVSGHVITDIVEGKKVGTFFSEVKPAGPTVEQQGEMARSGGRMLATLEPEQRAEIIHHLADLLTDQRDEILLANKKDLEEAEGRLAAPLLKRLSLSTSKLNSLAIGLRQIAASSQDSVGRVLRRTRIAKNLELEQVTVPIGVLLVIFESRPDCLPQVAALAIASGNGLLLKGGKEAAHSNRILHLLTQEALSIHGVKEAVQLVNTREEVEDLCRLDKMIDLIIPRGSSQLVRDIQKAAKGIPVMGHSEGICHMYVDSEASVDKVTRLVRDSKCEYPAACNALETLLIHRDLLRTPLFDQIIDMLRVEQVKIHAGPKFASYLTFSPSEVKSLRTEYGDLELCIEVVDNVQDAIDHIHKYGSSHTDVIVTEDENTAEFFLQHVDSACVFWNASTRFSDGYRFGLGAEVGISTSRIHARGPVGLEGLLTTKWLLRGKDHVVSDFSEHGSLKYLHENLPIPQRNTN
inactive: Tubastatin A -0.06 | defactinib 0.016 | [2] -0.139
